{"source": "PubChem BioAssay (NCATS)", "note": "Results filed as inconclusive are left out. Entries that show only a call come without a potency. Active and inactive are the calls of the source. Calls follow the shape of the dose curve; as a rule, active = well fitted cell-killing curve with a large enough effect; inconclusive = small, poorly fitted or top-dose-only effect, or effect the other way; inactive = no such curve, though single readings can be large or run the other way. Where a SMILES comes first, the peptide text is derived from it. [ ]: non-standard residue; d: D form. The star is where a group is joined. Sta = CC(C)C[C@H](N)[C@@H](O)CC(=O)O; Isovaleryl = CC(C)CC(=O)*", "data": [{"experiment": "Quantitative highthroughput screen to assess conditional lethalithy of NOMO1 cells grown in Human Plasma-Like Medium with dialyzed fetal bovine serum (HPLM+ds) (AID 1963878); also: nearly all actives have a fitted effect of over 35% in size; also: potency is read from the fitted curve at half-maximal effect", "settings": "NOMO1 AML cells in HPLM+ds, CellTiter-Glo viability, 48 h; series mostly up to 45.8 µM", "text": "Assay Provider: Jason Cantor Ph.D.\nDepartment of Biochemistry\nUniversity of Wisconsin-Madison, Madison, WI, USA\nChemical screening studies have identified drug sensitivities across hundreds of cancer cell lines but most putative therapeutics fail to translate. Discovery and development of drug candidates in models that more accurately reflect nutrient levels in human blood is a major challenge. Here we performed high-throughput screens in conventional versus Human Plasma-Like Medium (HPLM) to identify compounds that were \"missed\" when screening using the artificial culture condition. Sets of conditional anticancer compounds spanned phases of clinical development and included non-oncology drugs were assessed. […] We also traced conditional phenotypes for several chemotherapeutics to availability of HPLM-specific metabolites and confirmed others for compounds whose reported targets are encoded by nonessential genes. Our findings establish generalizable strategies for exploiting conditional lethality in HPLM to reveal therapeutic candidates and mechanisms of action in cancer cells.\nDescribed herein are the results of each viability screens against three cell lines: NOMO1 (an acute myeloid leukemia cell line); P12-Ichikawa (a T-cell acute lymphoblastic leukemia); and SEM (a B-cell ALL). Each assay was screened using 3 different cell culture media: homemade human plasma-Like medium with 10% dialyzed fetal bovine serum (HPLM+ds); RPMI1640 with 10% untreated FBS and 5mM glucose (RPMI+s); and RPMI1640 with 10% dialyzed fetal bovine serum and 5 mM glucose (RPMI+ds).\nPROTOCOL TABLE (as described by Inglese J, Shamu CE and Guy RK. 2007)\nSEQUENCE No. (e.g., 1, 2, 3, etc.); […] (e.g., Cells, Incubation, Reagent, etc.); VALUE and DESCRIPTION.\n1; Cells; 5 uL; white, solid bottom 1536-well Greiner assay plate.\n2; Compounds; 23 nL; Kalypsis pin tool (Wako USA) equipped with a 1536-well pin head to transfer to the assay plates.\n3; Incubation; 48 hours; 37C incubation.\n4; Reagent; 3 uL; CellTiter Glo (Promega).\n5; Incubation; 5 min, room temperature\n6; Detection; Luminescence, Viewlux PerkinElmer.\nNOTES (numbers refer to Sequence numbers above)\n1. Briefly, 5 ul of cell reagent was dispensed using a Multidrop Combi Dispenser. The NOMO1 and SEM cells were plated at 500 cells/well and the P12-Ichikawa line at 1000 cells/well.\n2. After seeding the cells, 23 nL of MIPE 4.1 library compounds (in DMSO) were added to each plate using a Kalypsys 1536 Pintool dispenser. Bortezomib at final concentration of […] and DMSO were added to each plate as positive and negative controls respectively. For each screen, MIPE 4.1 compounds were added over an eleven-point concentration range […] in 3-fold dilutions.\n3. Each plate was covered with a stainless steel gasketed lid to prevent evaporation and incubated for 48 hour at 37C, 95% relative humidity, and 5% CO2.\n4-5. Three microliter CellTilter-GloTM luminescent substrate mix (Promega) reagent was added to the assay plate and incubated at room temperature for 5 min.\n6. The luminescence signal was measured using a ViewLux (PerkinElmer) multiplate reader with a 2 second exposure time per plate. Data for each compound were normalized as percent viability such that measurements for DMSO and the empty well controls in each plate were defined as 100% and 0%, respectively.", "values": [{"smiles": "COc1ccc(-c2nc(N3CCOCC3)c3sc(CN(C)c4ncc(C(=O)NO)cn4)cc3n2)cn1", "Potency": "0.0166 µM (active)"}, {"smiles": "CC(=O)O[C@]1(C(C)=O)CC[C@H]2[C@@H]3C=C(C)C4=CC(=O)CC[C@]4(C)[C@@H]3CC[C@@]21C", "Potency": "inactive"}, {"smiles": "CCC(c1ccc(O)cc1)C(CC)c1ccc(O)cc1", "note": "(stereo not given)", "Potency": "inactive"}, {"smiles": "CC(=O)O[C@H]1C[C@@H]2CC[C@H]3[C@H]4C[C@H]([N+]5(C)CCCCC5)[C@@H](OC(C)=O)[C@@]4(C)CC[C@@H]3[C@@]2(C)C[C@H]1[N+]1(C)CCCCC1", "Potency": "inactive"}, {"smiles": "C[N+](C)(C)CC(=O)O", "Potency": "inactive"}, {"smiles": "O=C(O)CCCCCC(=O)NN=C1CCCC1", "Potency": "inactive"}, {"smiles": "C=C1C[C@@]2(O)O[C@@]3(C[C@H]2C(C)C)[C@H](C)CC[C@H]13", "Potency": "inactive"}, {"smiles": "O=C(c1cncc(Br)c1)N1CCC(N2CCCC2)CC1", "Potency": "inactive"}, {"smiles": "COc1cc(C(=O)NC2CCN(C)CC2)ccc1Nc1ncc2c(n1)N(C1CCCC1)CCC(=O)N2C(C)C", "Potency": "14.8 µM (active)"}, {"smiles": "Cn1cnc2c1c(=O)[nH]c(=O)n2C", "Potency": "20.9 µM (active)"}, {"smiles": "O=C(Nc1nc2ccccc2n1CCN1CCOCC1)c1cccc([N+](=O)[O-])c1", "Potency": "inactive"}, {"smiles": "COc1cc2c(cc1OC)C1CC(=O)C(CC(C)C)CN1CC2", "note": "(stereo not given)", "Potency": "inactive"}, {"smiles": "CCCc1nc2c(C)cc(-c3nc4ccccc4n3C)cc2n1Cc1ccc(-c2ccccc2C(=O)O)cc1", "Potency": "inactive"}, {"smiles": "O=C(C=Cc1c(C(=O)O)[nH]c2cc(Cl)cc(Cl)c12)Nc1ccccc1", "Potency": "inactive"}, {"smiles": "C[C@H](c1ccc(F)cc1CCCC(=O)O)N(c1cc(F)ccc1F)S(=O)(=O)c1ccc(Cl)cc1", "Potency": "inactive"}, {"smiles": "C=C1C(=O)OC(CCCCCCCC)C1C(=O)O", "note": "(stereo not given)", "Potency": "inactive"}, {"smiles": "COc1cc2ncn(-c3cc(OCc4ccccc4S(C)(=O)=O)c(C#N)s3)c2cc1OC", "Potency": "inactive"}, {"smiles": "O=C(Nc1cccc(Cl)c1)Nc1ncc(CCNc2ncnc3ccsc23)s1", "Potency": "0.105 µM (active)"}, {"smiles": "NC[C@H](O)c1ccc(O)c(O)c1", "Potency": "inactive"}, {"smiles": "O=c1cc(N2CCOCC2)oc2c(-c3ccccc3)cccc12", "Potency": "inactive"}, {"smiles": "CN(C)Cc1c(C(=O)NCCOc2ccc(C(=O)NO)cc2)oc2ccccc12", "Potency": "4.18 µM (active)"}, {"smiles": "O=C(O)c1cc(O)c2c(c1)C(=O)c1cccc(O)c1C2=O", "Potency": "inactive"}, {"smiles": "COc1cc2nc(-c3ccc(N4CCN(C)CC4)cc3)nc(NCCN3CCOCC3)c2cc1OC", "Potency": "0.526 µM (active)"}, {"smiles": "Cc1ncc([N+](=O)[O-])n1CC(C)O", "note": "(stereo not given)", "Potency": "inactive"}, {"smiles": "CS(=O)c1ccc(-c2nc(-c3ccc(F)cc3)c(-c3ccncc3)[nH]2)cc1", "note": "(stereo not given)", "Potency": "6.05 µM (active)"}, {"smiles": "CO[C@@H]1C(N(C)C(=O)c2ccccc2)C[C@H]2O[C@]1(C)n1c3ccccc3c3c4c(c5c6ccccc6n2c5c31)C(=O)NC4=O", "note": "(stereo not given in full)", "Potency": "9.35 µM (active)"}, {"smiles": "CC(C)[C@H](N)C(=O)OCCOCn1cnc2c(=O)[nH]c(N)nc21", "Potency": "inactive"}, {"smiles": "CN[C@H](CC(C)C)C(=O)N[C@H]1C(=O)N[C@@H](CC(N)=O)C(=O)N[C@@H]2C(=O)N[C@H]3C(=O)N[C@H](C(=O)N[C@H](C(=O)O)c4cc(O)cc(O)c4-c4cc3ccc4O)[C@H](O)c3ccc(c(Cl)c3)Oc3cc2cc(c3O[C@@H]2O[C@H](CO)[C@@H](O)[C@H](O)[C@@H]2O[C@H]2C[C@](C)(N)[C@H](O)[C@H](C)O2)Oc2ccc(cc2Cl)[C@H]1O", "Potency": "inactive"}, {"smiles": "O=C(NCc1ccccc1)c1csc(Nc2ccncn2)n1", "Potency": "2.35 µM (active)"}, {"smiles": "CC(C)CC(=O)N[C@H](C(=O)N[C@H](C(=O)N[C@@H](CC(C)C)[C@@H](O)CC(=O)N[C@@H](C)C(=O)N[C@@H](CC(C)C)[C@@H](O)CC(=O)O)C(C)C)C(C)C", "note": "(Isovaleryl-VV[Sta]A[Sta]-OH)", "Potency": "inactive"}, {"smiles": "CC(C)(O)CC[C@@H](O)[C@](C)(O)[C@H]1CC[C@@]2(O)C3=CC(=O)[C@@H]4C[C@@H](O)[C@@H](O)C[C@]4(C)[C@@H]3CC[C@]12C", "Potency": "inactive"}, {"smiles": "CC(=O)OCC(=O)[C@@]12N=C(C)O[C@H]1C[C@H]1[C@@H]3CCC4=CC(=O)C=C[C@]4(C)[C@@H]3[C@@H](O)C[C@@]12C", "Potency": "inactive"}, {"smiles": "NC(=O)OCC(COC(N)=O)c1ccccc1", "Potency": "inactive"}, {"smiles": "Fc1ccc(Cl)cc1-c1nc(Nc2ccncc2)c2nccnc2n1", "Potency": "inactive"}, {"smiles": "CC(C[N+](C)(C)C)OC(N)=O", "note": "(stereo not given)", "Potency": "inactive"}, {"smiles": "COc1cc2ncnc(Nc3cccc(Cl)c3)c2cc1OC", "Potency": "4.69 µM (active)"}, {"smiles": "COC(=O)Nc1cc(Nc2cc(NC3CC3)c3ncc(C#N)n3n2)c(Cl)c(N2CCN(C)CC2)c1", "Potency": "16.6 µM (active)"}, {"smiles": "C[C@]12C=CC(=O)C=C1CC[C@@H]1[C@@H]2C(=O)C[C@@]2(C)[C@H]1CC[C@]2(O)C(=O)CO", "Potency": "inactive"}, {"smiles": "C#Cc1cccc(Nc2ncnc3cc(OCCOC)c(OCCO)cc23)c1", "Potency": "9.35 µM (active)"}, {"smiles": "CC(C)OC(=O)C(C)(C)Oc1ccc(C(=O)c2ccc(Cl)cc2)cc1", "Potency": "inactive"}]}]}
